Assay outcomes: PubChem BioAssay, several laboratories
IDE cell inh: human IDE inhibitors in live cells, primary screen, fluorescence polarization, HEK cells, FAbetaB substrate; Insulin-degrading enzyme (Homo sapiens), P14735; inhibition, % at 5.59 µM; FAbetaB cleavage; hit rate 0.41% among 320,000;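 active = percent inhibition above the average of all tested compounds plus 3 SD, set per screening campaign, cut at about 16% in these data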;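 note: IDE supplied by intact live HEK cells; FP after avidin binding of uncleaved biotin substrate so inhibition keeps polarization high; 0% = DMSO wells and 100% = 60 µM reference IDE inhibitor Ii1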
IDE act: human IDE activators in live cells, primary screen, fluorescence polarization, HEK cells, FAbeta-B substrate; Insulin-degrading enzyme (Homo sapiens), P14735; FAbeta-B cleavage; 0% vehicle, 100% cell-free pure enzyme wells; activation, % at 5.96 µM; hit rate 0.073% among 340,000; AID 493087, 2011;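 active = activation above the mean of all tested compounds plus 3 SD, set per screening campaign, cut at about 17% in these data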
PolyA inh: polyadenylation inhibitors in yeast reporter cells, primary screen, luminescence, S. cerevisiae; S. cerevisiae SKY197-pL101 polyadenylation reporter, beta-gal luminescence; efflux-impaired pdr1/pdr3 knockout yeast; score 100 = 6 SD above DMSO; activity score, % at 12 µM; hit rate 0.02% among 300,000;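 active = lowest replicate activity score at least 50, where 100 means six control SD above control mean; inconclusive = lowest score under 50 but half or more replicates reach 50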;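 note: yeast exposed to compound for 9 h at 30 °C; higher score means more reporter readthrough which indicates perturbed polyadenylation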
PfM18AAP inh-1: PfM18AAP inhibitors, malaria aminopeptidase, primary screen, biochemical, QFRET, recombinant enzyme. M18 aspartyl aminopeptidase (Plasmodium falciparum 3D7). inhibition, % at 7.35 µM. hit rate 1.2% among 290,000. H-Glu-NHMec fluorogenic cleavage. AID 1822, 2009;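 active = inhibition above the campaign mean inhibition over all tested compounds plus 3 SD, cut at about 28% in these data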;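 note: 0% = plate median of test compound wells and 100% = 2 mM ZnCl2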
ALR H2O2 inh: inhibitors of human ALR sulfhydryl oxidase, primary screen, biochemical, H2O2 detection, HRP-luminol luminescence, single point | purified ALR, DTT oxidation | inhibition, % (test concentration not listed) | hit rate 3.8% among 290,000;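 active = mean replicate inhibition above about 79%, with every replicate also reaching it, limit read from the data; inconclusive = only one of the two criteria met; inactive = mean below limit and not every replicate reaching it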
CaV13 ICDI inh: Primary screen for inhibitors of IQ motif and Ca2+-dependent inactivation inhibitor domain binding in CACNA1D, Förster resonance energy transfer in living cells, …. HEK cells, CFP/YFP FRET ICDI-IQ, plate reader, 10 min; percent FRET-ratio fall versus neutral wells. inhibition, % at 12.3 µM. hit rate 0.098% among 340,000. AID 743397;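 active = mean replicate inhibition of at least 30% and at least 1% of replicates passing that level; inconclusive = only one of the two criteria is met; inactive = neither criterion is met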;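 note: 0% = median of the neutral control wells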
PfM18AAP inh-2: PfM18AAP inhibitors, malaria aminopeptidase, confirmation, biochemical, QFRET, recombinant enzyme, triplicate. shares compounds with PfM18AAP inh-1. H-Glu-NHMec fluorogenic cleavage. inhibition, % at 7.35 µM. hit rate 28% among 2,400. AID 2170, 2009;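 active = mean inhibition over replicate wells above the hit cutoff set for the earlier primary screen, cut at about 29% in these data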;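 note: 0% = median of test compound wells and 100% = 2 mM ZnCl2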
CTSL1 counter: cathepsin L1 inhibitors, retest, confirmation, counter-screen for PFM18AAP inhibitor project, biochemical, QFRET, triplicate; inhibition, % at 5.96 µM; AID 2178, 2009; 2,400 tested, under 10 active; shares compounds with PfM18AAP inh-1; purified cathepsin L1, Z-Leu-Arg-MCA fluorescence;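 active = average inhibition across replicates above the hit cutoff set in the earlier primary screen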;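 note: 0% = median of test compound wells and 100% = Z-Phe-Ala-diazomethylketone 1 µM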
Starred values were filed as active, the others as inactive; ? = inconclusive; / = no result shown. In the library only some 4.1% were active in any assay of this set; here they are far more common.

SMILES | IDE cell inh | IDE act | PolyA inh | PfM18AAP inh-1 | ALR H2O2 inh | CaV13 ICDI inh | PfM18AAP inh-2 | CTSL1 counter
Cc1ccc2nc(N(CCN3CCOCC3)C(=O)CCS(=O)(=O)c3ccccc3)sc2c1 | 1 | 5 | -2 | / | 9 | -2 | / | /
FC(F)Oc1ccc(/C=N/n2c(Cc3ccc(Br)cc3)n[nH]c2=S)cc1 | 2 | 2 | -5 | 46* | 65 | -5 | -5 | 0
CCOC(=O)Cc1csc(NC(=O)CSc2nnc(-c3ccc(C)cc3)o2)n1 | 11 | -14 | -4 | 32* | -14 | -8 | -55 | -3
CC(C)CNC1=CC(=O)CC(c2ccco2)C1 (stereo not drawn) | -3 | 6 | 6 | 40* | -9 | -4 | -16 | -5
O=C1NC(=O)C(c2ccc(F)cc2)N1 (stereo not drawn) | -3 | 2 | -20 | -14 | 6 | -2 | / | /
O=C1C(c2ccccc2)=NCCN1C(c1ccc(F)cc1)c1nc2ccccc2[nH]1 (stereo not drawn) | / | / | / | / | / | -3 | / | /
CCc1ccc(NC(=O)Nn2cnnc2)cc1 | 1 | 5 | 0 | 55* | -6 | / | 30* | -4
OCc1ncccc1O | 1 | 0 | 8 | -3 | 4 | -19 | / | /
CCOC(=O)c1sc(=S)n(C)c1NC(=O)c1ccccc1C | 3 | 1 | 4 | 35* | 3 | -4 | 6 | 2
Cc1cc(=O)[nH]c2c(N=Nc3ccc(O)cc3)c(N)nn12 | / | 6 | -10 | 61* | / | 9 | 62* | 6
Nc1nn2c(C(F)(F)F)cc(=O)[nH]c2c1N=Nc1cccc(F)c1 | 2 | -2 | 1 | -5 | 26 | / | / | /
CC(C)Cc1nnc(NC(=O)CSc2ncn[nH]2)s1 | -1 | 1 | 37 | 38* | -2 | -2 | 40* | 2
COC(=O)C1=C(C(C)=O)C(c2ccc(C)cc2)n2nnnc2N1 (stereo not drawn) | 1 | 3 | 2 | 52* | 11 | -3 | -33 | 2
COc1cc(-c2nnc(SCc3cc(=O)oc4cc(O)c(O)cc34)o2)cc(OC)c1OC | -4 | -7 | 5 | 35* | / | -7 | 2 | 5
O=C(N/N=C/c1ccc(N2CCOCC2)s1)c1ccccc1Br | 5 | 3 | -4 | 41* | 4 | -18 | -22 | 7
Cn1cccc1Cc1nnc(SCC(=O)NCc2ccco2)n1-c1ccc(F)cc1 | 2 | 3 | 4 | -1 | 15 | -9 | / | /
COC(=O)c1ccccc1CSc1nsc(/C=C/N(C)C)c1C#N | 0 | 1 | -2 | 48* | / | / | 6 | 2
COc1cc(/C=N\Nc2nncn2N)ccc1OC(C)=O | -4 | 4 | 0 | 53* | 26 | -5 | -4 | 5
O=C(NN1CCOCC1)c1ccc(Br)cc1 | -3 | 10 | 11 | / | 15 | -3 | / | /
N#Cc1c2n(c(=S)n(-c3ccccc3[N+](=O)[O-])c1=O)CCCCC2 | -5 | 0 | -3 | 35* | -1 | -20 | -45 | -5
CC(C)[C@H](NC(=O)c1nn(Cc2ccccc2)c(=O)c2ccccc12)C(=O)O | -7 | 6 | -8 | 36* | -2 | -3 | -41 | 2
COCCCn1c(SCC(=O)c2ccccc2)nc2ccccc2c1=O | 7 | -1 | -23 | 1 | 2 | -2 | / | /
CCOc1ccc(NC(=O)CCC(=O)NNC(=O)Nc2cccc(Cl)c2)cc1 | 6 | 5 | 7 | 9 | / | 2 | / | /
